Holding throughout (experiment): DAPPL (digital affinity profiling via proximity ligation, sequencing); 10 mM Tris-HCl pH 7.5, 50 mM NaCl, 1 mM DTT, 4% glycerol, room temperature, 30 min; GST-TFs on glutathione beads, 16-mer random dsDNA library, 0.1% formaldehyde crosslink after washing; high values mean tight binding
What all share (conditions): protein: recombinant; tags: N-terminal GST; dsDNA, one strand shown

The target of one test is T1, ELK4 (Homo sapiens, UniProt P28324-2 1-405).
T1 sequence: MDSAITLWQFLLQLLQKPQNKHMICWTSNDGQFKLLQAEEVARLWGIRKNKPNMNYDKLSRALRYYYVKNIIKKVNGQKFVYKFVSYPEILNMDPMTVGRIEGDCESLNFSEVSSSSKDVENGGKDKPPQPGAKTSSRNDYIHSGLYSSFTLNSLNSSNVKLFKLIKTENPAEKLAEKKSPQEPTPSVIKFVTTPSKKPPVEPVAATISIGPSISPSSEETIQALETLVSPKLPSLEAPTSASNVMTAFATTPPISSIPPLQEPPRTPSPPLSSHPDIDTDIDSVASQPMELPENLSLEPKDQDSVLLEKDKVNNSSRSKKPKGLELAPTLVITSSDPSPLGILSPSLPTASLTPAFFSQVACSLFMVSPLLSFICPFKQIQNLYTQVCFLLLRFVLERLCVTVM
In short, it runs like this: (§1)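 Binding signal is defined as a hexamer's read frequency for one factor over its frequency for the tag-only sample. To obtain reads, GST-fused human transcription factors were expressed in yeast, captured on glutathione beads, barcoded with DNA and pooled with that sample. Pools met 200 nmole of a 16-mer random double-stranded DNA library in Tris/NaCl/DTT/glycerol buffer for 30 min at room temperature before washing, 0.1% formaldehyde crosslinking, proximity ligation (BsaI/T4 ligase, 1 h, 37 °C), PCR and Illumina NextSeq500 sequencing.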

A further test deals with T2, ELF3 (Homo sapiens, UniProt P78545 1-371).
T2 sequence: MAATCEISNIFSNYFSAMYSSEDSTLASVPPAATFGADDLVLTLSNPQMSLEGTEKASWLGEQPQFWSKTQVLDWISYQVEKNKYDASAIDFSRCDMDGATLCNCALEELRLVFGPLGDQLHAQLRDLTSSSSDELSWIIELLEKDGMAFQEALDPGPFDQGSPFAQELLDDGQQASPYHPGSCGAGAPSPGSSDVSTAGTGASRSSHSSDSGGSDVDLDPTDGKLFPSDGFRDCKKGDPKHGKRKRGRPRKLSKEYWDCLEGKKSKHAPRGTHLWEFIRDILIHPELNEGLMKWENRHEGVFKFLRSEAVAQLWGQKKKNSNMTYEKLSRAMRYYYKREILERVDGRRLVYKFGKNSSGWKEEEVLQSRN
The method, boiled down:
as §1

The target of the next test is T3, SPDEF (Homo sapiens, UniProt O95238 1-335).
T3 sequence: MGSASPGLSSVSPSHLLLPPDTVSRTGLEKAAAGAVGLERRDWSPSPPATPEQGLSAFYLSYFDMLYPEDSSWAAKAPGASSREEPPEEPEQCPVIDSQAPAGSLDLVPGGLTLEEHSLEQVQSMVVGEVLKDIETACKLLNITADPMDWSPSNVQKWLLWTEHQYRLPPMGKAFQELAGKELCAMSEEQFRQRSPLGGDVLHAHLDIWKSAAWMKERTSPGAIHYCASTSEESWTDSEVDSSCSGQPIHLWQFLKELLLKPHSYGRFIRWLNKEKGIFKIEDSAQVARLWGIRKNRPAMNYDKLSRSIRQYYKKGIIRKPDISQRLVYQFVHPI
In short, it runs like this: as §1

Another test addresses T4, ETV7 (Homo sapiens, UniProt Q9Y603 1-341).
T4 sequence: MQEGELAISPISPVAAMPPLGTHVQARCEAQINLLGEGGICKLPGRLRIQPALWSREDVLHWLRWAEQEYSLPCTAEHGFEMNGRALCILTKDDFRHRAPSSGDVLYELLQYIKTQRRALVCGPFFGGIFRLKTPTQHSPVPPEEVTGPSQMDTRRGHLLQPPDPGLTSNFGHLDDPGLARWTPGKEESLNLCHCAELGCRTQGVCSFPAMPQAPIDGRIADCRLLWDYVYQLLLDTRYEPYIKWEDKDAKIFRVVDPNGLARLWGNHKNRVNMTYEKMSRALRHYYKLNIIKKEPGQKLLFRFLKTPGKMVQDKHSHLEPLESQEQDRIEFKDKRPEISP
In short, it runs like this:
as §1

For a further test, the target named is CRX (Homo sapiens, UniProt O43186 1-299). In short, it runs like this:
as §1

The next test deals with T5, ETV2 (Homo sapiens, UniProt O00321 1-342).
T5 sequence: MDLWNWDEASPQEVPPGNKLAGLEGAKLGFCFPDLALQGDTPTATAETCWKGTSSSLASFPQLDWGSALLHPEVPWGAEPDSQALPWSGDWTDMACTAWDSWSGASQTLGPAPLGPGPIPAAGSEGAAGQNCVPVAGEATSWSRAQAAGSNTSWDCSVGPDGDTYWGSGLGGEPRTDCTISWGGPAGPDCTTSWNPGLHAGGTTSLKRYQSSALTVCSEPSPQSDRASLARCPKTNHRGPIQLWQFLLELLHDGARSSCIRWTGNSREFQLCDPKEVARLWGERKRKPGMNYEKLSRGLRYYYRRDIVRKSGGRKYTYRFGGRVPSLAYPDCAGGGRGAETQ
The method, boiled down:
as §1

This passage reports binding signal results from PMC7862700, “An all-to-all approach to the identification of sequence-specific readers for epigenetic DNA modifications on cytosine”.

CRX, sequence (O43186 whole entry): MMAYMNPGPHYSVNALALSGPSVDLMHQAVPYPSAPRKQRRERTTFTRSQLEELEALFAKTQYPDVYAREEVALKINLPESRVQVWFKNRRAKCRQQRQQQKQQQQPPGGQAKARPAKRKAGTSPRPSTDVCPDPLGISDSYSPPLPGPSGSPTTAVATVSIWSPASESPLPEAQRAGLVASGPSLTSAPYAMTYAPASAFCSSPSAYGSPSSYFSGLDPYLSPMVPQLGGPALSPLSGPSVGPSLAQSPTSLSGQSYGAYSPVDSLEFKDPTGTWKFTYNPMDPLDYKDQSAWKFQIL

CCATGC: the binding signal in the test with ELK4 is 1.13 fold enrichment (6-mer frequency, TF over GST control); with ELF3 it was 1.18 fold enrichment (6-mer frequency, TF over GST control); with SPDEF it was 1.06 fold enrichment (6-mer frequency, TF over GST control); with ETV7, 1.1 fold enrichment (6-mer frequency, TF over GST control).
In the case of CATCGC, the binding signal is 1.14 fold enrichment (6-mer frequency, TF over GST control) with ELK4 and 1.11 fold enrichment (6-mer frequency, TF over GST control) with ETV7.
CGCCCG: the binding signal was 1.09 fold enrichment (6-mer frequency, TF over GST control) in the test with ELK4; 1.14 fold enrichment (6-mer frequency, TF over GST control) in the test with ELF3; 1.1 fold enrichment (6-mer frequency, TF over GST control) in the test with SPDEF; 1.08 fold enrichment (6-mer frequency, TF over GST control) with ETV7.
Take TGGTCA: the binding signal with ELK4 is 1.04 fold enrichment (6-mer frequency, TF over GST control); with ELF3, 1.1 fold enrichment (6-mer frequency, TF over GST control).
Consider GTTGAT, for which the binding signal is 1.17 fold enrichment (6-mer frequency, TF over GST control) with ELK4; 1.1 fold enrichment (6-mer frequency, TF over GST control) with CRX; 1.07 fold enrichment (6-mer frequency, TF over GST control) with SPDEF.
As to TCGTCA, the binding signal with ETV2 was 1.02 fold enrichment (6-mer frequency, TF over GST control); with SPDEF, 1.06 fold enrichment (6-mer frequency, TF over GST control).
Take TACGGT: the binding signal with ELK4 is 1.02 fold enrichment (6-mer frequency, TF over GST control); in the test with ETV2, 1.07 fold enrichment (6-mer frequency, TF over GST control); with ELF3 it was 1.11 fold enrichment (6-mer frequency, TF over GST control); in the test with CRX it was 1.03 fold enrichment (6-mer frequency, TF over GST control); in the test with SPDEF, 1.1 fold enrichment (6-mer frequency, TF over GST control); with ETV7, 1.08 fold enrichment (6-mer frequency, TF over GST control).
As for ATAAGG, the binding signal was 1.02 fold enrichment (6-mer frequency, TF over GST control) in the test with ETV2; 1.1 fold enrichment (6-mer frequency, TF over GST control) in the test with ELF3; 1.28 fold enrichment (6-mer frequency, TF over GST control) in the test with CRX; 1.05 fold enrichment (6-mer frequency, TF over GST control) in the test with SPDEF.
For the sequence AGCTGT, the binding signal with ELK4 is 1.04 fold enrichment (6-mer frequency, TF over GST control); with ETV2, 1.07 fold enrichment (6-mer frequency, TF over GST control); with CRX, 1.02 fold enrichment (6-mer frequency, TF over GST control).
Consider CCCCGT, for which the binding signal is 1.1 fold enrichment (6-mer frequency, TF over GST control) with ETV2; 1.26 fold enrichment (6-mer frequency, TF over GST control) in the test with ELF3; 1 fold enrichment (6-mer frequency, TF over GST control) in the test with SPDEF.
As for GAAGTC, the binding signal was 1.08 fold enrichment (6-mer frequency, TF over GST control) with ETV2; 1.1 fold enrichment (6-mer frequency, TF over GST control) with ELF3; 1.06 fold enrichment (6-mer frequency, TF over GST control) with SPDEF; 1.1 fold enrichment (6-mer frequency, TF over GST control) with ETV7.
GCCGCC: the binding signal was 1.08 fold enrichment (6-mer frequency, TF over GST control) in the test with ELF3 and 1.03 fold enrichment (6-mer frequency, TF over GST control) in the test with ETV7.
For the sequence ACGGCA, the binding signal was 1.1 fold enrichment (6-mer frequency, TF over GST control) with ELF3 and 1.11 fold enrichment (6-mer frequency, TF over GST control) with SPDEF.
AAACCG: the binding signal with ETV2 is 1.03 fold enrichment (6-mer frequency, TF over GST control); with ELF3, 1.07 fold enrichment (6-mer frequency, TF over GST control); in the test with SPDEF, 1.11 fold enrichment (6-mer frequency, TF over GST control); in the test with ETV7, 1.04 fold enrichment (6-mer frequency, TF over GST control).
On to CGTCGC, for which the binding signal is 1.2 fold enrichment (6-mer frequency, TF over GST control) with ETV2; 1.1 fold enrichment (6-mer frequency, TF over GST control) in the test with ELF3; 1.24 fold enrichment (6-mer frequency, TF over GST control) in the test with SPDEF; 1.23 fold enrichment (6-mer frequency, TF over GST control) in the test with ETV7.
As to GTTACG, the binding signal with ELK4 was 1.03 fold enrichment (6-mer frequency, TF over GST control); in the test with ETV2 it was 1.22 fold enrichment (6-mer frequency, TF over GST control); with SPDEF it was 1.04 fold enrichment (6-mer frequency, TF over GST control); with ETV7 it was 1.02 fold enrichment (6-mer frequency, TF over GST control).
For CGCTGG, the binding signal was 1.01 fold enrichment (6-mer frequency, TF over GST control) with ELK4; 1.03 fold enrichment (6-mer frequency, TF over GST control) with ETV2; 1.02 fold enrichment (6-mer frequency, TF over GST control) in the test with ETV7.
As for CGCTAT, the binding signal with ELK4 was 1.07 fold enrichment (6-mer frequency, TF over GST control); with ETV2 it was 1.15 fold enrichment (6-mer frequency, TF over GST control); with ELF3 it was 1.01 fold enrichment (6-mer frequency, TF over GST control); with SPDEF, 1.1 fold enrichment (6-mer frequency, TF over GST control); with ETV7, 1.25 fold enrichment (6-mer frequency, TF over GST control).
Turning to GGTCCT, the binding signal is 1.05 fold enrichment (6-mer frequency, TF over GST control) with ELK4; 1.13 fold enrichment (6-mer frequency, TF over GST control) in the test with ETV2; 1.1 fold enrichment (6-mer frequency, TF over GST control) with SPDEF; 1.09 fold enrichment (6-mer frequency, TF over GST control) with ETV7.
In the case of CGGAAC, the binding signal in the test with ETV2 was 1.14 fold enrichment (6-mer frequency, TF over GST control); with ELF3, 1.11 fold enrichment (6-mer frequency, TF over GST control); with SPDEF it was 1.32 fold enrichment (6-mer frequency, TF over GST control).
As for TGTGGT, the binding signal in the test with ELK4 is 1.03 fold enrichment (6-mer frequency, TF over GST control); in the test with ETV2, 1.07 fold enrichment (6-mer frequency, TF over GST control); with ELF3 it was 1.2 fold enrichment (6-mer frequency, TF over GST control); with SPDEF, 1.07 fold enrichment (6-mer frequency, TF over GST control); with ETV7, 1.11 fold enrichment (6-mer frequency, TF over GST control).
Turning to GTGTCC, the binding signal in the test with ETV2 is 1.19 fold enrichment (6-mer frequency, TF over GST control); with ELF3 it was 1.22 fold enrichment (6-mer frequency, TF over GST control); with SPDEF it was 1.34 fold enrichment (6-mer frequency, TF over GST control); with ETV7, 1.22 fold enrichment (6-mer frequency, TF over GST control).
Regarding CTGCGG, the binding signal is 1.25 fold enrichment (6-mer frequency, TF over GST control) in the test with ETV2; 1.2 fold enrichment (6-mer frequency, TF over GST control) in the test with ELF3; 1.18 fold enrichment (6-mer frequency, TF over GST control) in the test with ETV7.
In the case of TCGCTG, the binding signal is 1.15 fold enrichment (6-mer frequency, TF over GST control) with ELK4; 1.12 fold enrichment (6-mer frequency, TF over GST control) in the test with ELF3; 1.06 fold enrichment (6-mer frequency, TF over GST control) with ETV7.
In the case of GGACTC, the binding signal in the test with ELK4 is 1.04 fold enrichment (6-mer frequency, TF over GST control); in the test with ETV2 it was 1.01 fold enrichment (6-mer frequency, TF over GST control).
On to CGCGAC, for which the binding signal was 1.14 fold enrichment (6-mer frequency, TF over GST control) with ELK4; 1.34 fold enrichment (6-mer frequency, TF over GST control) with ETV2; 1.05 fold enrichment (6-mer frequency, TF over GST control) in the test with ELF3; 1.08 fold enrichment (6-mer frequency, TF over GST control) in the test with SPDEF.
As to TAACCG, the binding signal is 1.2 fold enrichment (6-mer frequency, TF over GST control) with ETV2; 1.04 fold enrichment (6-mer frequency, TF over GST control) with ELF3; 1.1 fold enrichment (6-mer frequency, TF over GST control) with CRX; 1.1 fold enrichment (6-mer frequency, TF over GST control) in the test with SPDEF; 1.02 fold enrichment (6-mer frequency, TF over GST control) with ETV7.
With CAGCTA, the binding signal with ELK4 was 1.16 fold enrichment (6-mer frequency, TF over GST control); with ELF3, 1.1 fold enrichment (6-mer frequency, TF over GST control); with CRX, 1.05 fold enrichment (6-mer frequency, TF over GST control); in the test with ETV7, 1.13 fold enrichment (6-mer frequency, TF over GST control).
As for AGTATG, the binding signal with ELF3 was 1.08 fold enrichment (6-mer frequency, TF over GST control); with ETV7, 1.12 fold enrichment (6-mer frequency, TF over GST control).
